IL-1B inflam inh: qHTS for Inhibitors of Inflammasome Signaling: IL-1-beta AlphaLISA Primary Screen; THP-1 LPS/ATP IL-1B secretion, AlphaLISA, 16 h; active compounds read low; activity change, % at 57.5 µM; 360,000 compounds, 4.7% hits; in the data active means activity change below about -50%; inconclusive means mostly about -30% to -49%
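Secreted IL-1B measured by AlphaLISA bead assay after 16 h compound exposure of THP-1 cells; compounds (final up to 57.5 uM) added 1 h before LPS (250 ng/mL) and ATP (1.25 mM) stimulation; lower signal means less secretion.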
HT1080NT lethal: qHTS for induction of synthetic lethality in tumor cells producing 2HG: qHTS for the HT-1080-NT fibrosarcoma cell line; AID 686970, 2013; 360,000 compounds, 1.6% hits; HT-1080-NT fibrosarcoma viability, CellTiter-Glo ATP luminescence, 48 h; Potency, µM (highest dose often 46.1 µM), inactives show at the highest dose activity, negative = less viability, hits mostly cytotoxic;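 further: NT is the 2HG producing partner of a matched IDH1 knockdown line; potency means the concentration at half of the fitted maximal effect; 0% = DMSO-treated cells and -100% = media-only wells without cells; nearly all actives have a fitted effect of over 55% in size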
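Compounds were tested in concentration-response format on HT-1080-NT cells for 48 hours at 37 degrees C. Cell viability came from CellTiter-Glo luminescence; curves were classified by r2, response magnitude and activity.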
HT1080 IDH1KD tx: qHTS for induction of synthetic lethality in tumor cells producing 2HG: qHTS for the HT-1080-IDH1KD cell line; Potency, µM (doses to about 46.1 µM), without a hit: top-dose activity, negative = toxicity, actives largely listed as cytotoxic; AID 686971, 2013; HT-1080 IDH1 knockdown viability, ATP luminescence, 48 h; 360,000 compounds, 2% hits;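 further: potency means the concentration at half of the fitted maximal effect; 0% = DMSO wells and -100% = cell-free medium wells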
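Knockdown cells (IDH1KD HT-1080) received compounds 2 h after plating at 750 cells/well and were kept 48 h at 37 °C in 5% FBS RPMI. A CellTiter-Glo luminescence read gave % activity for curve fitting.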
DT40 TDP1 CPT: qHTS for Inhibitors of human tyrosyl-DNA phosphodiesterase 1 (TDP1): qHTS in cells in presence of CPT. Potency, µM (series often up to 46.2 µM), without a hit: top-dose activity change, negative = growth inhibition, actives largely listed as inhibitors. 420,000 compounds, 12% hits. chicken DT40 Tdp1-/-;hTDP1 cells + 20 nM CPT, ATP luminescence, 48 h; further: potency means the concentration at half of the fitted maximal effect; nearly all actives have a fitted effect of over 55% in size
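Chicken DT40 Tdp1-/- cells complemented with human TDP1, 400 cells/well, exposed to compounds plus 20 nM camptothecin for at least 48 h at 37 C; viability read as ATP content by CellTiter-Glo luminescence.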
DT40 TDP1 no CPT: qHTS for Inhibitors of human tyrosyl-DNA phosphodiesterase 1 (TDP1): qHTS in cells in absence of CPT. DT40 Tdp1-/- hTDP1 cells, no CPT, ATP luminescence, 48 h. Potency, µM (series often up to 46.2 µM), without a hit: at the highest dose activity change, negative = growth inhibition, usual class: inhibitors. 420,000 compounds, 15% hits. AID 686978, 2013; further: potency means the concentration at half of the fitted maximal effect; nearly all actives have a fitted effect of over 55% in size
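Camptothecin absent (DMSO only). Human TDP1-complemented DT40 knockout cells, 400 cells/well, 37 °C for minimum 48 hr; ATP measured via CellTiter-Glo, 30 min dark incubation, luminescence.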
ELG1 DNA repair: qHTS screen for small molecules that inhibit ELG1-dependent DNA repair in human embryonic kidney (HEK293T) cells expressing luciferase-tagged ELG1 | 330,000 compounds, 2.3% hits | Potency, µM (doses to about 46.1 µM), without a hit: at the highest dose activity change, negative = inhibition, most hits filed as inhibitors | HEK293T ELG1-luciferase reporter, luminescence, 16 h; DNA damage induced by 5-fluorouridine | AID 504467, 2011; further: potency means the concentration at half of the fitted maximal effect; nearly all actives have a fitted effect of over 55% in size
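Overnight (16 hr) co-exposure of 2,000 cells/well to 5-fluorouridine and compound at 37 °C preceded detection. Luciferase was quantified via ONE-Glo luminescence; loss of signal denotes inhibition.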
Starred values were filed as active, the others as inactive; ? = inconclusive; . = not tested or not shown; [ ] = dose if it differs, or a comment. Most compounds without a hit are left out; they make up all but 19% or so of the library. Unless noted, the call rests on the fitted dose curve; in most records, active means well fitted curve in the direction sought with a large enough effect; inconclusive means small, poorly fitted or top-dose-only effect, or another doubt; inactive means no such curve, though single readings can be large; an effect the other way counts as inactive or inconclusive. Unless noted, on the % scale 0 is the no-effect control and ±100 the full control effect.

SMILES | IL-1B inflam inh | HT1080NT lethal | HT1080 IDH1KD tx | DT40 TDP1 CPT | DT40 TDP1 no CPT | ELG1 DNA repair
COc1cccc(C2C(C(=O)Nc3ccc(Cl)cc3)=C(C)Nc3c(C(=O)Nc4ccccc4)cnn32)c1OC (configuration not stated) | . | . | . | 23µM* | ? | .
Cc1ccc(S(=O)(=O)N2CCC(=O)N(CCOCc3cccc(C(F)(F)F)c3)CC2)cc1 | ? | -6% | 1% | 15µM* | ? | -2%
Cc1cccc(NC(=O)c2oc3ccc(S(=O)(=O)N4CCOCC4)cc3c2C)c1C | -6 | -2%[9.24 µM] | ? | ? | 23µM* | ?
CC1CCC(CC(=O)O)(C(=O)O)CC1 (configuration not stated) | 14 | 3% | 9% | -4% | -12% | .
O=C1/C(=C/c2ccc(O)c(O)c2)SC(=S)N1Nc1ccccc1 | -62* | ? | ? | ? | ? | -5%
CC(=O)N1CCN(c2nc3ccc(Br)cc3s2)CC1 | -21 | ? | ? | ? | ? | ?
O=C(CC1(CC(=O)N2CCOCC2)CCCC1)Nc1ccccc1 | -15 | 3% | 1% | 2% | 26% | 4%
CCN(CC(=O)N1CCCC1)S(=O)(=O)c1ccc(OC)cc1 | 8 | 2% | 19% | -1% | -20% | 2%
COC(=O)c1ccc(CNC(=O)c2ccc(OC)c(S(=O)(=O)NC3CCCC3)c2)cc1 | 0 | -4% | 1% | -4% | -2% | -25%
CCCn1c(NC(=O)CCNC(=O)c2ccccc2Cl)nc2ccccc21 | -17 | -3% | -1% | ? | ? | 21µM*
Cc1ccc(NC(=O)c2ccc(S(=O)(=O)N3CCCCCC3)cc2)nc1 | -30 | ? | -11% | -28% | ? | ?
Cn1nnc2c(NCc3c(F)cccc3F)ncnc21 | . | . | . | 4% | -24% | .
Cc1nc2ccccc2c(=O)n1-c1cccc(NC(=O)c2cccs2)c1 | -51* | -5% | -2% | ? | ? | ?
Cc1noc(NS(=O)(=O)c2ccc(NC(=O)C34CC5CC(C3)CC(n3cnc(Cl)n3)(C5)C4)cc2)c1C | 9 | 6% | 11% | -2% | 16% | 3%
CCOC(=O)C1(Cc2cccc(OC)c2)CCN(Cc2cccn2-c2nccs2)CC1 | -77* | -3% | -17% | ? | ? | ?
Cc1ccc(C2NC(=O)c3sc(=S)n(-c4ccccc4)c3N2)cc1 (configuration not stated) | 12 | -2% | -23% | 23µM* | -30% | -10%
O=C(/C=C/c1ccc(-c2ccccc2[N+](=O)[O-])o1)c1ccccc1 | -67* | -28% | -26% | ? | 23µM* | ?
O=C(C1CCN(c2ncnc3c2nc2n3CCCCC2)CC1)N1CCN(c2ccc(F)cc2)CC1 | -19 | -1% | -7% | ? | 12µM* | 7.3µM*
Cc1ccc(OCC(=O)Nc2ccc(CN3CCOCC3)cc2)cc1C | -9 | -5% | 3% | 3% | ? | -2%
COc1ccc(CC(=O)Nc2nc(C)cs2)cc1OC | 28 | -14% | ? | -21% | ? | 16µM*
Clc1ccc(C(c2cccs2)N2CCNCC2)cc1 (configuration not stated) | -50* | -11% | ? | 13µM* | 18µM* | .
CC(C)CN1CC[C@@]2(CCCN(S(=O)(=O)c3ccccc3)C2)C1 | . | . | . | -2% | -22% | .
O=C(OCn1ncc(Cl)c(Cl)c1=O)c1cccc(C(F)(F)F)c1 | -101* | ? | 21µM* | ? | 3.3µM* | ?
S=C(Nc1ccccc1Cl)NC1CCN(Cc2ccccc2)CC1 | -7 | -2% | 1% | 21µM* | 18µM* | -13%
Cc1ccc(OCc2nc3ccccc3n2CCOc2ccc(Cl)cc2)cc1 | . | . | . | ? | 18µM* | .
SMILES | IL-1B inflam inh | HT1080NT lethal | HT1080 IDH1KD tx | DT40 TDP1 CPT | DT40 TDP1 no CPT | ELG1 DNA repair
COCCNC(=O)Cn1cc2c(n1)-c1c(oc(C(=O)N3CCCC3)c1C)CC2 | . | . | . | -23% | -2% | .
CCCCN1CC(COCc2ccccc2)Oc2cccc(N3CCCC3)c2S1(=O)=O (configuration not stated) | 15 | -1% | -1% | ? | 16µM* | .
Cc1ccc(C(=O)Nc2ccc(C(F)(F)F)n(C)c2=O)cc1 | 35 | 15% | 16% | -16% | -7% | ?
CC1(C(=O)Nc2ccc3c(c2)OCCO3)CN(S(C)(=O)=O)CC(=O)N1CC(F)(F)F (configuration not stated) | 24 | 7% | 6% | 40% | 21% | .
CSc1ccc(NC(=O)N2CC=C(n3c(=O)[nH]c4ccccc43)CC2)cc1 | -8 | -20% | ? | 8.2µM* | 8.2µM* | 23µM*
CC(N)=NCCC[C@H](N)C(=O)O | . | . | . | 14% | -3% | .
Cc1nn(C)c2c1c(C(F)(F)F)cc(=O)n2CC(=O)NC(C)(C)C | . | . | . | -3% | -16% | .
CC(C)C(=O)N1CCN(c2ccccc2NC(=O)c2cc([N+](=O)[O-])ccc2N2CCOCC2)CC1 | -4 | -5% | -6% | ? | 13µM* | ?
CCCSc1sc(C(=O)OC)c(-c2cccs2)c1C#N | 56 | 1% | 0% | 5% | 8% | -2%
O=C(O)CCCc1ccc2c(c1)CCc1ccccc1-2 | 35 | 4% | 2% | ? | -10% | ?
